Cruzain inh noDet: qHTS Assay for Promiscuous and Specific Inhibitors of Cruzain (without detergent) | Cruzipain (Trypanosoma cruzi), P25779 | purified cruzain, Z-FR-AMC fluorescence, no detergent | Potency, µM, for inactives: max response, negative = inhibition, most hits filed as inhibitors | hit rate 2.3% among 200,000 | AID 1476, 2009;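 note: plate controls were enzyme without inhibitor for no effect and buffer without enzyme for full effect; nearly all actives have a fitted effect of over 40% in size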
Target sequence (P25779 123-467 limits assumed): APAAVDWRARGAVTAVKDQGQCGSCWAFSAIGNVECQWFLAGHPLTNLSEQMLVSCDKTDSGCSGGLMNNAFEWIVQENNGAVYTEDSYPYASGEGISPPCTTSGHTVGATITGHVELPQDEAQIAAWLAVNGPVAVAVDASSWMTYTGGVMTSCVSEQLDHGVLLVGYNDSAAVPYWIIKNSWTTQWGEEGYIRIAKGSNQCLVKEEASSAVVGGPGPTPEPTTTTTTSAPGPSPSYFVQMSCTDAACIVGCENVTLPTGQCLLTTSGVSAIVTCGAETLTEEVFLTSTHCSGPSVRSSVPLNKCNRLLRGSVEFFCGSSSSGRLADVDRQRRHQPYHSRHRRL
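Purified cruzain at 1.5 nM, pre-incubated 15 min with compound at room temperature in 100 mM sodium acetate pH 5.5, 5 mM DTT, 0.00005% Triton X-100. Reaction started with 2 uM Z-FR-AMC; AMC fluorescence increase over 60 s gives rate.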
Cruzain Triton: qHTS Assay for Promiscuous and Specific Inhibitors of Cruzain (with detergent). Potency, µM, for the others: max response, negative = inhibition, most hits filed as inhibitors. purified cruzain, Z-FR-AMC fluorescence, 0.01% Triton. hit rate 0.43% among 200,000. Cruzipain (Trypanosoma cruzi), P25779;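 note: plate controls were neutral wells for no effect and buffer without enzyme for full effect; nearly all actives have a fitted effect of over 40% in size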
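Cysteine protease activity tested under reducing, mildly acidic conditions (100 mM sodium acetate pH 5.5, 5 mM DTT) plus 0.01% Triton X-100. Cruzain 1.5 nM; substrate Z-FR-AMC 2 uM; 15 min compound preincubation at room temperature.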
Giardia FBPA inh: qHTS Assay for Inhibitors of Fructose-1,6-bisphosphate Aldolase from Giardia Lamblia | purified Giardia FBPA | Potency, µM (top dose mostly 59.6 µM), for inactives: top-dose activity, negative = inhibition, usual class: inhibitors | hit rate 0.71% among 290,000; note: nearly all actives have a fitted effect of over 55% in size
Target sequence (A8B2U2 whole entry, looked up): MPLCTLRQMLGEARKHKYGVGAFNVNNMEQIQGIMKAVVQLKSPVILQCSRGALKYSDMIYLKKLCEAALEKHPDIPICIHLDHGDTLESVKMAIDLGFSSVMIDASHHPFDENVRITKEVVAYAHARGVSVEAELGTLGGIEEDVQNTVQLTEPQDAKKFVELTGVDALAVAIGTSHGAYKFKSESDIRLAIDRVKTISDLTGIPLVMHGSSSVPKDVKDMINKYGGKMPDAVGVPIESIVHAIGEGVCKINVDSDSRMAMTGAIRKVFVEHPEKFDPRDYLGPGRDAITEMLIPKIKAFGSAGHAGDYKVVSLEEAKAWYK
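40 nM FBPA preincubated 10 min at RT with compound (up to 57.5 uM final), then substrate plus GAPDH/TPI/NAD/arsenate coupling and diaphorase/resazurin added. Fluorescence read after 20 min at RT, 525/598 nm.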
An asterisk follows results filed as active; u = inconclusive; x = no result given; [ ] = another dose, or the depositor's remark. The full list was thinned out, with hits kept by preference. Calls come from the whole dose curve; as a rule, active = well fitted curve in the direction sought with a large enough effect; inconclusive = small, poorly fitted or top-dose-only effect, or another doubt; inactive = no such curve, though single readings can be large; an effect the other way counts as inactive or inconclusive. Unless noted, % is set by controls: 0 for no effect and ±100 for the full control effect; potency is the fitted concentration of half-maximal effect.

SMILES | Cruzain inh noDet | Cruzain Triton | Giardia FBPA inh
N=c1oc2cc(O)ccc2cc1C(=O)Nc1nc2ccccc2s1 | 20µM* | 12.6µM* | -1.2%
c1cc2c3c(cccc3c1)NC1(CCCCC1)N2 | 7.94µM* | 0.0% | -17.0%
COc1ccc(NC(=O)/C=C/c2ccccc2)cn1 | -7.0% | -3.6% | -26.2%
CN1CCc2nc(NC(=O)c3cccc(S(=O)(=O)N4CCc5ccccc54)c3)sc2C1 | 15.8µM* | -4.9% | 18.0%
COc1ccc(-c2cccc(-c3cc(=O)oc4ccc(C(C)(C)C)cc34)c2)cc1 | 35.5µM* | -0.3% | -4.2%[89.2 µM]
O=C(c1ccc(Cl)cc1)[C@@H]1[C@@H]2C(=O)N(c3cccc4ccccc34)C(=O)[C@@H]2C2c3ccccc3C=NN21 (stereo not given in full) | 25.1µM* | -0.2% | -6.6%
O=[N+]([O-])c1ccc2c(N=Nc3ccc4ccccc4c3O)c(O)cc(S(=O)(=O)O)c2c1 | 11.1% | -26.9% | x
S=C1NC2(CCCCC2)NN1c1ccccc1 | x | x | 0.4%
CCOC(=O)c1cc(-c2ccccc2)sc1NC(=S)Nc1cc(C)ccn1 | 12.6µM* | 6.8% | 3.0%
C[C@@H](N=C(N)N)C(=O)O | -5.6% | 2.1% | x
O=C1CS(=O)(=O)C2(C(=O)N(Cc3cccc(F)c3)c3ccccc32)N1c1ccccc1 (stereo not given) | 10µM* | -6.0% | x
Cc1ccc(C(=O)N/C(=C/c2ccc(Cl)cc2)C(=O)Nc2cccc(C(=O)O)c2)cc1 | u | -7.7% | 11.6%
CC(C)c1ccc(C2c3c(-c4ccccc4O)n[nH]c3C(=O)N2CCc2ccccc2)cc1 (stereo not given) | 20µM* | -3.8% | x
COc1ccc(OC)c(/C=N/NC(=O)Cc2nc3ccccc3[nH]2)c1 | u | 22.4µM* | 9.8%
Cc1cccc(-c2nnc(SCC(=O)Nc3ccc(C)c(C)c3)o2)c1 | -10.9% | -0.7% | x
CC(/C=C1\SC(=S)N(CCCC(=O)Nc2ccc(C(=O)O)c(O)c2)C1=O)=C\c1ccccc1 | u | 28.2µM* | 4.1%
Nc1ccc2c(c1)N1CCN=C1S2 | 9.9% | -7.8% | -10.0%
COC(=O)C1=C(C(=O)OC)[C@@H]2Nc3ccccc3[C@@]23C[C@@H](C(=O)OC)N(S(=O)(=O)c2cccs2)C3=N1 | x | x | 6.5%[12.9 µM]
CC1(C)S[C@@H]2[C@H](NC(=O)C3(N)CCCCC3)C(=O)N2[C@@H]1C(=O)O | 0.3% | 1.5% | x
COC(=O)CC[C@@H](C)C1CC[C@H]2[C@H]3CC[C@H]4C[C@@H]5CCC4(C)[C@@]3(O5)[C@@H](Br)[C@@H](Br)[C@@]12C (stereo not given in full) | -14.0% | -2.5% | x
Cc1ccc(F)c(C2C3C=CCCC3(C)C(=O)N2Cc2ccccc2)c1 (stereo not given) | x | x | 20.6%
COCCCNC(=O)CC1C(=O)N(Cc2ccccc2)C(C)c2nc3ccccc3n21 (stereo not given) | x | x | 3.8%
CCCCCCc1ccc(C(=O)CCN(C)C)cc1 | x | x | -0.6%
O=C(NCc1ccc2c(c1)OCO2)c1ccc2c(c1)N(Cc1cccc(Cl)c1)C(=O)c1ccccc1S2=O (stereo not given) | u | -3.1% | x
Cc1cc(C)c2c(CC(=O)Nc3ccc(S(=O)(=O)N4CCCC(C)C4)cc3)coc2c1 (stereo not given) | u | -6.4% | x
SMILES | Cruzain inh noDet | Cruzain Triton | Giardia FBPA inh
Nc1ccc(S(=O)(=O)c2ccc(NCN3C(=O)NC(=O)C(=O)C3=O)cc2)cc1 | -3.7% | -2.7% | x
COc1ccc(C(=O)Oc2c(Sc3ccc(Cl)cc3)c(C)nn2C(C)(C)C)cc1OC | -4.9% | -4.5% | x
COc1ccc(C(=O)Nc2nc3c(s2)CCc2cc(OC)ccc2-3)cc1 | -73.3% | -14.0% | x
COc1ccc(N2C(=O)CS(=O)(=O)C23C(=O)N(Cc2ccc(F)cc2)c2ccc(C)cc23)cc1 (stereo not given) | 3.16µM* | -2.8% | x
CCN(CC)S(=O)(=O)c1ccc2c(c1)N(CC(=O)Nc1cccc(C#N)c1)C(=O)CO2 | 3.8% | -1.1% | x
Cc1ccccc1CNC(=O)C(=O)NCC(c1cccs1)S(=O)(=O)c1ccc(Cl)cc1 (stereo not given) | 23.3% | -2.8% | x
CC(=C\c1ccccc1)/C=C1/SC(=O)N(CCCC(=O)Nc2ccc(C(=O)O)cc2)C1=O | x | x | 13.4%
COc1cc(/C=C/c2ccc3cccc(OC)c3n2)c(OC(C)=O)c([N+](=O)[O-])c1 | u | -3.9% | -4.1%
CCc1ccc(NC(=O)c2sc3nc(C)cc(C)c3c2NC(=O)c2ccccc2OC)cc1 | 5.4% | 0.4% | x
CCOc1ccccc1NC(=O)Cn1c(=O)n(-c2ccc(Cl)cc2)c(=O)c2oc3ccccc3c21 | 6.8% | -0.5% | x
Cc1nnc(NC(=O)c2ccc(-c3cccc(C(F)(F)F)c3)o2)s1 | 12.6µM* | 1.6% | 2.7%
COc1ccc(Br)cc1CNC(=O)c1cnc2sc(N3CCCCCC3)nn2c1=O | 7.1% | -4.8% | x
Nc1ncnc2c1nc(N1CCCCC1)n2[C@@H]1O[C@@H]2COP(=O)(O)O[C@H]2[C@H]1O | x | x | -1.0%
O=C1CCCC2=C1C(c1ccc(Br)cc1)c1c([nH]c(=S)[nH]c1=O)N2 (stereo not given) | 15.8µM* | 17.8µM* | -5.7%
C=CC[C@@H]1C=C[C@@H](O/N=C\[C@@H](OC)[C@H](C)/C=C\CC(=O)OC)[C@@H](CO)O1 | x | x | 0.4%[12.9 µM]
C=C1CCN(C(Cc2ccccc2)C(=O)NCc2ccc(Cl)c(Cl)c2)S(=O)(=O)c2ccccc21 (stereo not given) | x | x | 1.3%
COc1ccc(OC)c2sc(NC(=O)c3ccc(Br)s3)nc12 | 15.8µM* | -4.6% | -0.9%
CN(C)CCN(c1ccccn1)c1ccccn1 | 7.7% | 10.7% | x
Cc1ccc(C(=O)c2sc(Nc3ccccc3)c(S(=O)(=O)c3ccccc3)c2N)c(C)c1 | 7.94µM* | -1.9% | x
NC(=S)N=Nc1c(O)n(Cc2ccc(F)cc2)c2ccccc12 | u | 12.6µM* | -1.4%
O=C(NNc1nc(-c2ccccc2)c2cc(Br)ccc2n1)c1ccc(S(=O)(=O)N2CCOCC2)cc1 | -2.8% | -1.8% | 11.1%
CCOC(=O)CSc1nc(N)c(C#N)c(-c2ccc(OCC)cc2)c1C#N | 0.2% | -2.5% | 3.5%
CC(NC(=O)/C(C#N)=C1\N=C(NC(=O)c2cccs2)c2ccccc21)c1ccccc1 (stereo not given) | 15.8µM* | -0.3% | 3.1%
CCn1c2ccccc2c2cc(NC(=O)CSc3nnc(-c4cccc(Cl)c4)o3)ccc21 | 10µM* | 6.2% | 0.0%
COc1ccc(N/C=C2\CCOC2=O)cc1 | -7.9% | -2.4% | -5.8%
SMILES | Cruzain inh noDet | Cruzain Triton | Giardia FBPA inh
O=C1c2ccccc2C(=O)c2c(O)ccc(O)c21 | -10.0% | -2.6% | -26.2%
Cc1cc2oc(=O)cc(-c3ccccc3)c2c(C)c1-c1ccc(F)c(Cl)c1 | 5.62µM* | 0.6% | 4.7%[89.2 µM]
COc1ccc2c3c(c(=O)oc2c1)C1O[C@](c2ccsc2)(Cc2cc(C#N)ccc21)O3 | x | x | -4.2%[12.9 µM]
Cc1ccccc1NS(=O)(=O)c1ccc2[nH]cc(C(=O)N3CCCC3)c(=O)c2c1 | -3.1% | -0.9% | x
C=CCN=C1N[C@@H](c2cccc(C(F)(F)F)c2)C(C(=O)OC)=C(C)N1CC | x | x | 15.8µM*
Cc1nn(-c2ccccc2)c(N2CCCC2)c1/C=C1\N=C(c2ccc(OC(C)C)cc2)OC1=O | 5.01µM* | 1.41µM* | -2.5%
COC(=O)[C@H](Cc1ccccc1)NC(=O)O[C@@H]1C(=O)c2cc(OC)ccc2O[C@H]1c1cccc(OC)c1 | 1.3% | -1.0% | -0.9%
O=C(Cn1c(=O)n(Cc2ccc(F)cc2)c(=O)c2sc3ccccc3c21)NCc1ccccc1Cl | 14.2% | -2.6% | x
c1cc2c3c(cccc3c1)NC1(CCCCCC1)N2 | 12.6µM* | -0.6% | -4.6%
O=C(O)c1cc(-c2cccc3ccccc23)nc2ccccc12 | x | x | -6.9%
Cc1ccc(OCCSc2nc3ccccc3n2CC(=O)N2CCCCC2)c(C)c1 | 3.4% | -3.6% | x
C[C@H]1C(c2cccc(Cl)c2)=NN(c2ccccc2)[C@@H]1CO | u | 0.4% | -10.8%[89.2 µM]

Bioassay records from PubChem.
